According to PubChem BioAssay (NCI):
Several values for one entry are separate records, joined by “and”; a condition that tells them apart may be missing. Identical values can stand only once. The panel holds about 79,000 compounds, 15% with a hit somewhere; the sample as a whole holds those more often. The source holds several records for some structures; these can differ, active in one and inactive in another. Activity calls are given as the source filed them. Rule as the data show it: active = growth inhibition above about 70%; inactive = the rest.

Assays:
[1] = NCI Yeast Anticancer Drug Screen. Data for the sgs1 mgt1 strain (AID 161);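 also: 0% = growth of cultures given vehicle only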; details: S. cerevisiae sgs1 mgt1 strain, stronger effect = higher value
Outline: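 Growth of a repair-deficient yeast mutant was monitored after compound treatment and expressed as inhibition relative to vehicle-treated cultures.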

[2] = NCI Yeast Anticancer Drug Screen. Data for the CLN2oe strain (AID 163);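 also: 0% = growth of vehicle-only control cultures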; details: S. cerevisiae CLN2oe strain, stronger effect = higher value
Outline: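 Values reflect how much compound exposure reduced yeast growth, referenced to vehicle-exposed cells. Assay organism is a strain with a defined genetic change affecting cell-cycle control.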

[3] = NCI Yeast Anticancer Drug Screen. Data for the cln2 rad14 strain (AID 165);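 also: 0% = growth equal to vehicle treated cultures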; details: S. cerevisiae cln2 rad14 strain, stronger effect = higher value
Outline: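 Relative to vehicle controls, growth inhibition of compound-treated cln2 rad14 yeast was recorded.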

[4] = NCI Yeast Anticancer Drug Screen. Data for the bub3 strain (AID 167); details: S. cerevisiae bub3 mutant strain, stronger effect = higher value
Outline: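 Inhibition values come from growth of compound-treated mutant yeast normalised to vehicle-treated controls.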

[5] = NCI Yeast Anticancer Drug Screen. Data for the wt2 strain (AID 169);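 also: 0% = growth of vehicle-treated yeast cultures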; details: S. cerevisiae wt2 strain growth inhibition, stronger effect = higher value
Outline: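 Values express reduction in yeast growth under compound treatment, referenced to vehicle-treated cells.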

[6] = NCI Yeast Anticancer Drug Screen. Data for the mlh1 strain (AID 171);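 also: 0% = growth of vehicle-treated control cultures of the same strain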; details: S. cerevisiae mlh1 strain growth inhibition, stronger effect = higher value
Outline: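 Steps: expose the defined-mutant yeast strain to compound; expose a parallel culture to vehicle; measure growth; express compound effect as inhibition relative to the vehicle culture.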

[7] = NCI Yeast Anticancer Drug Screen. Data for the sgs1 strain (AID 173);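 also: 0% = growth of vehicle-only control cultures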; details: S. cerevisiae sgs1 mutant, stronger effect = higher value
Outline: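 Treat defined-mutant yeast with compound; measure growth; calculate inhibition relative to vehicle-treated cells.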

[8] = NCI Yeast Anticancer Drug Screen. Data for the mlh1 rad18 strain (AID 175); details: S. cerevisiae mlh1 rad18 strain growth inhibition, stronger effect = higher value
Outline: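 Test agents were incubated with a yeast strain of defined genotype (DNA damage repair defect). Inhibition of growth was derived by comparison with vehicle-exposed cultures.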

[9] = NCI Yeast Anticancer Drug Screen. Data for the rad18 strain (AID 177); details: S. cerevisiae rad18 mutant growth inhibition, stronger effect = higher value
Outline: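 A genetically defined yeast mutant impaired in DNA damage repair was treated with test compounds, then its growth was measured against cultures receiving vehicle alone.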

[10] = at 5.0 µM (retest, dose inferred, filed as 0.5)
[11] = at 50.0 µM (retest, dose inferred, filed as 5.0)

Measured: growth inhibition

CN(C)CCOC1(Cc2ccc(Cl)cc2Cl)CCC(C(C)(C)C)CC1 (configuration not stated)
active: [1]; [11] 100% | [1]; at 50.0 µM 99.5% and 99.7% | [2]; at 11.0 µM 99% and 81% | [2]; at 33.0 µM 98% | [2]; at 100.0 µM 97% and 99% | [3]; [11] 100% | [3]; at 50.0 µM 99.1% and 97.9% | [4]; at 11.0 µM 99% and 98% | [4]; at 33.0 µM 99% and 98% | [4]; [11] 100% | [4]; at 50.0 µM 99.2% and 95.8% | [4]; at 100.0 µM 99% | [5]; at 11.0 µM 99% | [5]; at 33.0 µM 100% and 99% | [5]; at 100.0 µM 100% | [6]; at 11.0 µM 99% | [6]; at 33.0 µM 100% and 99% | [6]; at 100.0 µM 100% and 99% | [7]; at 11.0 µM 99% | [7]; at 33.0 µM 100% and 99% | [7]; at 100.0 µM 100% and 99% | [8]; [11] 100% and 99% | [8]; at 50.0 µM 99.5% and 99.4% | [9]; at 11.0 µM 99% and 98% | [9]; at 33.0 µM 99% | [9]; at 100.0 µM 99%
96% (active) and 68% (inactive): [8]; [10]
inactive: [1]; [10] 64% and 58% | [2]; at 1.2 µM -9% and -8% | [2]; at 3.7 µM -8% | [3]; [10] 40% and 16% | [4]; at 1.2 µM -8% and -3% | [4]; at 3.7 µM 0% and -2% | [4]; [10] 8% and 15% | [5]; at 1.2 µM -1% and -3% | [5]; at 3.7 µM 3% and 8% | [6]; at 1.2 µM 0% and -1% | [6]; at 3.7 µM 6% and 14% | [7]; at 1.2 µM -1% | [7]; at 3.7 µM 11% and 26% | [9]; at 1.2 µM 0% and -4% | [9]; at 3.7 µM 0% and -2%
